PubChem BioAssay (NCI)
Compounds without any hit were thinned out: in the full panel of roughly 83,000, 20% have a hit.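 Growth was measured after 48 h exposure to one concentration of compound in 96-well plates. Values under 10 count as active.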 Calls of active or inactive are those of the source.

Tests used:
Test in all cases: NCI-60 one-dose screen, 48 h (100 = growth as untreated, 0 = no growth, -100 = all killed)
Conditions in all cases: 10 µM unless noted
NCI-H23 lung = test system: NCI-H23 lung
NCI-H322M lung = test system: NCI-H322M lung
HOP-62 NSCLC = test system: HOP-62 NSCLC
NCI-H460 lung = test system: NCI-H460 lung
HOP-92 NSCLC = test system: HOP-92 NSCLC
NCI-H522 lung = test system: NCI-H522 lung
A549/ATCC NSCLC = test system: A549/ATCC NSCLC
786-0 renal = test system: 786-0 renal
COLO 205 colon = test system: COLO 205 colon
NCI-H226 lung = test system: NCI-H226 lung

Measured: growth

O=C(O)/C=C(\c1nc2ccc([N+](=O)[O-])cc2[nH]1)c1cc(Cl)ccc1O
active: NCI-H23 lung 4.9% | HOP-92 NSCLC 8.34% | NCI-H522 lung 2.47%
inactive: NCI-H322M lung 33.6% | HOP-62 NSCLC 42.8% | NCI-H460 lung 14.4% | A549/ATCC NSCLC 27% | 786-0 renal 44% | COLO 205 colon 27.5%

COc1ccc(/C(=C\c2cc(OC)c(OC)c(OC)c2)C(=O)N2CCNCC2)cc1
inactive: NCI-H23 lung 102% | NCI-H322M lung 99.2% | HOP-62 NSCLC 97.4% | NCI-H460 lung 105% | HOP-92 NSCLC 94% | NCI-H522 lung 79.1% | A549/ATCC NSCLC 90.4% | 786-0 renal 103% | COLO 205 colon 113%

COc1cc(-c2nc(-c3nc4cc(C(=O)c5ccccc5)ccc4[nH]3)cc3c2[nH]c2ccccc23)cc(OC)c1OC
inactive: NCI-H23 lung 104% | NCI-H322M lung 99.4% | HOP-62 NSCLC 97.7% | NCI-H460 lung 95.6% | HOP-92 NSCLC 82.5% | NCI-H522 lung 90.6% | A549/ATCC NSCLC 75.9% | 786-0 renal 97.3% | COLO 205 colon 97.7%

CC(C)OC(=O)c1ccc([N+](=O)[O-])cc1
inactive: NCI-H23 lung 103% | NCI-H322M lung 111% | HOP-62 NSCLC 110% | NCI-H460 lung 109% | HOP-92 NSCLC 84.1% | NCI-H522 lung 105% | A549/ATCC NSCLC 101% | 786-0 renal 109% | COLO 205 colon 123%

COc1cc(C2CC(c3cccc(Nc4ccnc5cc(Cl)ccc45)c3)=NN2c2ccccc2)cc(OC)c1OC (configuration not stated)
inactive: NCI-H226 lung 82.1% | NCI-H322M lung 87% | HOP-62 NSCLC 82.3% | NCI-H460 lung 71.1% | HOP-92 NSCLC 33.3% | NCI-H522 lung 53.8% | A549/ATCC NSCLC 76.2% | 786-0 renal 88% | COLO 205 colon 92.2%

CCN(CC)CCNc1c(C)cc(CO)c(Cl)c1C
inactive: NCI-H23 lung 102% | NCI-H322M lung 110% | HOP-62 NSCLC 113% | NCI-H460 lung 98.9% | HOP-92 NSCLC 109% | NCI-H522 lung 104% | A549/ATCC NSCLC 84.5% | 786-0 renal 103% | COLO 205 colon 85.2%

CN(C)c1ccc(C(c2ccccc2)c2ccc(N(C)C)cc2)cc1
inactive: NCI-H23 lung 79.1% | NCI-H322M lung 128% | HOP-62 NSCLC 104% | NCI-H460 lung 99% | HOP-92 NSCLC 63.4% | NCI-H522 lung 88.3% | A549/ATCC NSCLC 91.8% | 786-0 renal 97.5% | COLO 205 colon 111%

C#CC[C@@H]1C[C@]2(C)[C@H]3CC[C@@H]4[C@H]5C(C(=C)C)CC[C@]5(C(=O)NCCN(CCN)CCN)CC[C@@]4(C)[C@]3(C)CC[C@H]2C(C)(C)[C@H]1OC(C)=O (some centres not stated)
inactive: NCI-H23 lung 77.3% | NCI-H322M lung 71.4% | HOP-62 NSCLC 83.3% | NCI-H460 lung 81.8% | HOP-92 NSCLC 66.3% | NCI-H522 lung 61.7% | A549/ATCC NSCLC 53.4% | 786-0 renal 90.3% | COLO 205 colon 69.3%

Cn1c(=O)c2c3c(oc2c2ccccc21)C(=O)c1ccccc1C3=O
inactive: NCI-H23 lung 78.3% | NCI-H322M lung 96.2% | HOP-62 NSCLC 81.8% | NCI-H460 lung 78.5% | HOP-92 NSCLC 101% | NCI-H522 lung 50.6% | A549/ATCC NSCLC 81.7% | 786-0 renal 107% | COLO 205 colon 74.5%

CC(COC(=O)c1ccccc1)N1CC2CCC(C1)O2 (configuration not stated)
inactive: NCI-H23 lung 107% | NCI-H322M lung 97.8% | HOP-62 NSCLC 95.1% | NCI-H460 lung 104% | HOP-92 NSCLC 91.1% | NCI-H522 lung 104% | A549/ATCC NSCLC 100% | 786-0 renal 99.8% | COLO 205 colon 104%

COc1cc(C2Nc3ccccc3S2)cc(CN2CCOCC2)c1O (configuration not stated)
active: NCI-H522 lung -2.67%
inactive: NCI-H23 lung 78.8% | NCI-H322M lung 116% | HOP-62 NSCLC 86.1% | NCI-H460 lung 52.7% | HOP-92 NSCLC 103% | A549/ATCC NSCLC 73.6% | 786-0 renal 104% | COLO 205 colon 89.6%

C#CC[C@@H]1C[C@]2(C)[C@H]3CC=C4[C@H]5[C@@H](C)[C@H](C)CC[C@]5(C(=O)NCCCN5CCN(CCCN)CC5)CC[C@@]4(C)[C@]3(C)CC[C@H]2C(C)(C)[C@H]1OC(C)=O
active: NCI-H322M lung -48.2% | NCI-H460 lung -60.7% | HOP-92 NSCLC -20.5% | NCI-H522 lung -55.4% | A549/ATCC NSCLC -23.5% | 786-0 renal -97% | COLO 205 colon -69.9%
inactive: NCI-H23 lung 19.8% | HOP-62 NSCLC 58.9%

CCOC(=O)C1=C(C)NC(SCc2nnc(-c3ccc(Cl)cc3)o2)=NC1c1ccc(Br)cc1 (configuration not stated)
inactive: NCI-H23 lung 75.7% | NCI-H322M lung 86.4% | HOP-62 NSCLC 86.9% | NCI-H460 lung 80.4% | HOP-92 NSCLC 57.8% | NCI-H522 lung 67.6% | A549/ATCC NSCLC 62.4% | 786-0 renal 84.9% | COLO 205 colon 77.6%

c1ccc(C(CC2=NCCCN2)c2ccccc2)cc1
inactive: NCI-H23 lung 99.6% | NCI-H322M lung 99.7% | HOP-62 NSCLC 94.1% | NCI-H460 lung 102% | HOP-92 NSCLC 82.6% | NCI-H522 lung 90.9% | A549/ATCC NSCLC 91.7% | 786-0 renal 107% | COLO 205 colon 102%

CCN(CC)CCCNc1cccc2c(C)cc(OC)nc12
inactive: NCI-H23 lung 90.5% | NCI-H322M lung 93.6% | HOP-62 NSCLC 98.8% | NCI-H460 lung 100% | HOP-92 NSCLC 58.4% | NCI-H522 lung 87.5% | A549/ATCC NSCLC 94.8% | 786-0 renal 94.6% | COLO 205 colon 87.4%

Fc1cc(-c2nnc3sc(-c4ccc(Cl)cc4)nn23)c(Cl)cc1Cl
inactive: NCI-H23 lung 91.6% | NCI-H322M lung 82.3% | HOP-62 NSCLC 116% | NCI-H460 lung 103% | HOP-92 NSCLC 74.8% | NCI-H522 lung 82.8% | A549/ATCC NSCLC 93.8% | 786-0 renal 95.3% | COLO 205 colon 106%

Brc1ccccc1Cn1c(-c2cncs2)nc2ccccc21
inactive: NCI-H23 lung 85.4% | HOP-62 NSCLC 76% | NCI-H460 lung 80.8% | NCI-H522 lung 66.8% | A549/ATCC NSCLC 82.7% | 786-0 renal 90.6% | COLO 205 colon 84.9%
active: HOP-92 NSCLC 0.748%

O=C(NNC(=S)Nc1ccccc1)c1ccc(Nc2ncnc3c2cnn3-c2cccc(Br)c2)cc1
inactive: NCI-H23 lung 99.8% | NCI-H322M lung 95.5% | HOP-62 NSCLC 88% | NCI-H460 lung 112% | HOP-92 NSCLC 93.5% | NCI-H522 lung 88.6% | A549/ATCC NSCLC 112% | 786-0 renal 105% | COLO 205 colon 103%

COc1ccc(Nc2ncnc3c2sc2nc(C)cc(C)c23)cc1
inactive: NCI-H23 lung 111% | NCI-H322M lung 102% | HOP-62 NSCLC 107% | NCI-H460 lung 97.9% | HOP-92 NSCLC 130% | NCI-H522 lung 99.9% | A549/ATCC NSCLC 96% | 786-0 renal 93.9% | COLO 205 colon 111%

O=C(Nc1ccc(Cl)c(C(F)(F)F)c1)c1ccc(Nc2ccc(Cl)nn2)cc1
inactive: NCI-H23 lung 48.4% | HOP-62 NSCLC 86.1% | NCI-H460 lung 74% | HOP-92 NSCLC 82.8% | NCI-H522 lung 62% | A549/ATCC NSCLC 44.3% | 786-0 renal 50.9% | COLO 205 colon 81.6%

Oc1ccc(Cl)cc1-c1cc(-c2ccccc2Cl)[nH]n1
inactive: NCI-H226 lung 81.8% | NCI-H322M lung 65.1% | HOP-62 NSCLC 63.3% | NCI-H460 lung 37.1% | HOP-92 NSCLC 20.6% | NCI-H522 lung 27.4% | A549/ATCC NSCLC 53.1% | 786-0 renal 84.7% | COLO 205 colon 104%

Cc1ccc(CSCc2ccc(C(=O)NC3CC3)o2)cc1
inactive: NCI-H226 lung 105% | NCI-H322M lung 80.8% | HOP-62 NSCLC 109% | NCI-H460 lung 52.2% | HOP-92 NSCLC 75.2% | NCI-H522 lung 43.5% | A549/ATCC NSCLC 45.3% | 786-0 renal 91.6% | COLO 205 colon 63.7%

CCCCNCCC(O)c1cc2ccc(C(F)(F)F)cc2c2cc(C(F)(F)F)ccc12 (configuration not stated)
active: NCI-H226 lung -70.7% | NCI-H322M lung -37.6% | HOP-62 NSCLC -91.3% | NCI-H460 lung -74.5% | HOP-92 NSCLC -80.6% | NCI-H522 lung -83% | A549/ATCC NSCLC -87.5% | 786-0 renal -85.3% | COLO 205 colon -88.6%

COc1ccc([C@@H]2[C@@H](Cl)C(=O)N2c2cc(OC)c(OC)c(OC)c2)cc1C
active: NCI-H460 lung 9.34% | 786-0 renal 7.98% | COLO 205 colon -57%
inactive: NCI-H226 lung 53.9% | HOP-62 NSCLC 23.3% | HOP-92 NSCLC 76% | NCI-H522 lung 10.2% | A549/ATCC NSCLC 23.6%

Oc1[nH]c2ccc(Cl)cc2c1/C=c1/ccc2c(c1)N=C(c1ccc(F)cc1)N=2
inactive: NCI-H226 lung 89.9% | NCI-H322M lung 84.1% | HOP-62 NSCLC 74.5% | NCI-H460 lung 74.2% | HOP-92 NSCLC 34.2% | NCI-H522 lung 80.7% | A549/ATCC NSCLC 71.4% | 786-0 renal 76% | COLO 205 colon 97.6%

Cc1ccc(NC(=O)c2[nH]c(SCCN(C)C)nc2-c2ccc(F)cc2)cc1Nc1ccc2ncn(C)c(=O)c2c1
inactive: NCI-H226 lung 63.9% | NCI-H322M lung 67% | HOP-62 NSCLC 58.5% | NCI-H460 lung 56.3% | HOP-92 NSCLC 38.7% | A549/ATCC NSCLC 40.3% | 786-0 renal 72.8% | COLO 205 colon 14.5%

CCN(CC)CCC(CNc1ccnc2cc(Cl)ccc12)c1ccc(O)cc1 (configuration not stated)
inactive: NCI-H226 lung 102% | NCI-H322M lung 72.7% | HOP-62 NSCLC 87.4% | NCI-H460 lung 54.2% | HOP-92 NSCLC 53.3% | NCI-H522 lung 97.9% | A549/ATCC NSCLC 97.8% | 786-0 renal 92.3% | COLO 205 colon 71.5%

CCCc1n(Cc2ccc3ccccc3n2)cc[n+]1Cc1ccc2ccccc2n1
inactive: NCI-H226 lung 38% | NCI-H322M lung 72.1% | HOP-62 NSCLC 51.7% | NCI-H460 lung 34.2% | HOP-92 NSCLC 16% | NCI-H522 lung 22.8% | A549/ATCC NSCLC 62.8% | 786-0 renal 85.3%
active: COLO 205 colon -43%

Cc1cc(C)c2c(n1)sc1c(Nc3ccc(Cl)cc3Cl)ncnc12
active: HOP-62 NSCLC 2.53% | NCI-H460 lung 9.44%
inactive: NCI-H226 lung 36.2% | NCI-H322M lung 43.9% | HOP-92 NSCLC 36.2% | NCI-H522 lung 30.5% | A549/ATCC NSCLC 26.2% | 786-0 renal 10.9% | COLO 205 colon 23.3%
